Bioassay records deposited in PubChem by National Center for Advancing Translational Sciences (NCATS).
Most compounds without a hit are left out; they make up all but 2% or so of the library.
Rango dissoc inh: prevents RanGTP from dissociating the Rango-importin beta complex | Biochemical FRET Rango-importin beta, RanGTP-induced dissociation | O95149+P62826 | Potency, µM (series often up to 46.1 µM) | 340,000 tested, 0.071% active; calls by dose curve; also: nearly all actives have a fitted effect of over 45% in size
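Rango (0.1 uM)–importin beta (0.25 uM) complex; RanGTP-RCC1 trigger; 45 min RT; CFP/YFP FRET read.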
Abeta rescue: compounds reversing amyloid beta toxicity in yeast; yeast expressing A-beta42, growth rescue, OD600, 48 h; response scale: 0% DMSO, 100% iron-clioquinol control; Potency, µM (titrated, usually from 46.1 µM), usual class: activators; 410,000 tested, 0.063% active; AID 1347071; also: nearly all actives have a fitted effect of over 55% in size
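Yeast growth medium received pinned compounds, then yeast cells expressing toxic A-beta were added; plates incubated at 30 C for 48 hr. Growth read as absorbance at 600 nm, normalized to DMSO and equimolar FeCl3 plus clioquinol controls.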
TDP43 rescue: TDP-43 toxicity inhibition in yeast | TDP-43 expressing yeast growth rescue, BacTiter-Glo, 24 h | Potency, µM (top dose mostly 46.1 µM), actives largely listed as activators | 410,000 tested, 1.8% active | AID 652104; also: nearly all actives have a fitted effect of over 50% in size
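Yeast cells expressing TDP-43 under galactose induction are exposed to compounds for 24 hr at 30 deg C. BacTiter-Glo luminescence measures growth, so protective compounds score as activators.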
Rango complex inh: inhibitors of Rango-importin beta complex formation; Q14974; Rango CFP/YFP FRET sensor + importin beta, 45 min; Potency, µM (titrated, usually from 92.2 µM); 340,000 tested, 0.031% active; AID 540263; calls by dose curve; also: nearly all actives have a fitted effect of over 15% in size
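FRET biosensor Rango (snurportin 1 IBB between N-terminal EYFP and C-terminal Cerulean), 50 nM in PBS/1 mM DTT/0.02% Tween-20/0.1% BSA, preincubated 5 min RT with compound; 0.125 microM importin beta added, 45 min RT, CFP/YFP FRET ratio read.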
aSyn rescue: inhibitors of alpha-synuclein toxicity in yeast; Yeast expressing alpha-synuclein, growth rescue, BacTiter-Glo, 24 h; Potency, µM (series often up to 46.1 µM), hits mostly activators; 370,000 tested, 0.14% active; AID 652106; also: nearly all actives have a fitted effect of over 65% in size
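Readout is rescue of growth in alpha-synuclein-expressing yeast, so inhibitors of toxicity appear as activators. Growth after 24 hr at 30 deg C in galactose medium is quantified by luminescence.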
ASM inhibitor: inhibitors of human secretory acid sphingomyelinase | Potency, µM (titrated, usually from 57.5 µM), most hits filed as inhibitors | placental ASM, HMU-PC fluorogenic substrate, 60 min | AID 504937 | 340,000 tested, 0.006% active
Target sequence (P17405 47-631 limits assumed): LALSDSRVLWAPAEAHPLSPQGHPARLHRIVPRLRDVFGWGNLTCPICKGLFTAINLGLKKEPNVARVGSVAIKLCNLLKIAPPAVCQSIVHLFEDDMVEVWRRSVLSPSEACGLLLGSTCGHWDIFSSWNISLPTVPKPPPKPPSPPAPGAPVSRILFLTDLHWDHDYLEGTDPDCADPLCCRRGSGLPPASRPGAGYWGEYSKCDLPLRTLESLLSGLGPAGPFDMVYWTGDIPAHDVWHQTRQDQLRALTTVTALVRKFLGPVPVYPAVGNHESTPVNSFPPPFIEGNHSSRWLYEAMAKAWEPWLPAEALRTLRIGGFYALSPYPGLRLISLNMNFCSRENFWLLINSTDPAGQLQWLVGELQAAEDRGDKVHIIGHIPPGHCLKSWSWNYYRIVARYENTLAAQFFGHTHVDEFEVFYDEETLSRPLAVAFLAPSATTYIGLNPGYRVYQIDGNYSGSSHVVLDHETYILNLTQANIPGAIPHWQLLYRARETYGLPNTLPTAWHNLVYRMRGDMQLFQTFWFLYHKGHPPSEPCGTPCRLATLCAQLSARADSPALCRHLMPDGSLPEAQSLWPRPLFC
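Steps: dispense placental human ASM, pin compound, wait 10 min at room temperature, add HMU-PC0 substrate at 9 uM final, incubate 60 min at 37 °C, add stop solution raising pH to 10, read fluorescence.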
Hits are given with their value; [ ] = dose if it differs, or a comment. Unless noted, calls follow the shape of the dose curve; as a rule, active = well fitted curve in the direction sought with a large enough effect; inconclusive = small, poorly fitted or top-dose-only effect, or another doubt; inactive = no such curve, though single readings can be large; an effect the other way counts as inactive or inconclusive.

For OC1Cc2ccccc2C1Nc1cccc(C(F)(F)F)c1 (stereo not given) the results were Rango dissoc inh inactive, Abeta rescue inactive, TDP43 rescue 13µM, Rango complex inh inactive, aSyn rescue inconclusive and ASM inhibitor inactive.
COc1ccccc1Nc1nc(-c2c(C)[nH]c3ccccc23)cs1 was read as Rango dissoc inh 12µM, Abeta rescue inactive, TDP43 rescue inconclusive, Rango complex inh inconclusive, aSyn rescue inactive and ASM inhibitor inactive.
For O=C(NCCc1csc2nc(-c3cccc(F)c3)nn12)c1ccc(Br)o1 the results were Abeta rescue inactive and TDP43 rescue 35.5µM.
`CN(C(=O)CCc1ccccc1F)C1CCCN(Cc2ccccc2F)C1` (stereo not given) gave Rango dissoc inh inactive, Abeta rescue inactive, TDP43 rescue 20µM, Rango complex inh inactive, aSyn rescue inactive and ASM inhibitor inactive.
COc1ccccc1OCC(=O)NNC(=S)NC(=O)c1ccco1 was read as Rango dissoc inh inactive, Abeta rescue 7.9µM, TDP43 rescue inactive, Rango complex inh inactive, aSyn rescue inconclusive and ASM inhibitor inactive.
`CN1/C(=C\C(=O)c2cccnc2)C(C)(C)c2ccccc21` gave Rango dissoc inh inactive, Abeta rescue inactive, TDP43 rescue inactive, Rango complex inh inactive, aSyn rescue inactive and ASM inhibitor inactive.
Cc1ccccc1C(=O)Nc1cc2c(cc1N1CCCCC1)n(C)c(=O)n2C was read as Abeta rescue inactive and TDP43 rescue inconclusive.
Screening O=[N+]([O-])c1ccc(O)c(/C=N/Nc2ccccn2)c1 returned Rango dissoc inh inactive, Abeta rescue inactive, TDP43 rescue inactive, Rango complex inh inactive, aSyn rescue 0.89µM and ASM inhibitor inactive.
For O=C1NCCc2c1[nH]c1c(Cl)ccc(Cl)c21 the results were Rango dissoc inh inactive, Abeta rescue inactive, TDP43 rescue 10µM, Rango complex inh inactive, aSyn rescue inactive and ASM inhibitor inactive.
`c1ccc(OCc2nn3c(-c4ccccn4)nnc3s2)cc1` gave Rango dissoc inh inactive, Abeta rescue inactive, TDP43 rescue 14µM, Rango complex inh inactive, aSyn rescue inactive and ASM inhibitor inactive.
`CCN(C(=O)/C=C/c1ccc(OC)cc1)C1CCCCC1` gave Rango dissoc inh inactive, Abeta rescue inactive, TDP43 rescue 18µM, Rango complex inh inactive, aSyn rescue inactive and ASM inhibitor inactive.
For CC(=O)c1ccc(-c2c(CCO)sc3ccccc23)cc1 the results were Abeta rescue inactive, TDP43 rescue 12.6µM and aSyn rescue inactive.
For COCCn1c(SCC(=O)Nc2ccc(F)c(Cl)c2)nc2c(oc3ccccc32)c1=O the results were Abeta rescue inactive and TDP43 rescue inactive.
O=C(N/N=C/C=C/c1ccc([N+](=O)[O-])cc1)C1COc2ccccc2O1 (stereo not given) was read as Rango dissoc inh inactive, Abeta rescue inactive, TDP43 rescue inactive, Rango complex inh inactive, aSyn rescue inactive and ASM inhibitor inactive.
Screening Cc1cccc(N2CCN(S(=O)(=O)c3csc(C(N)=O)c3)CC2)c1C returned Abeta rescue inactive and TDP43 rescue inactive.
CN(C)c1ccc(/C=C/c2sc3ccccc3[n+]2CCCCI)cc1 was read as aSyn rescue inactive.
Cc1cccc(NC(=O)c2c(C)oc3ncn(CC(C)C)c(=O)c23)n1 was read as Abeta rescue inactive and TDP43 rescue inactive.
`O=C(O)CC(NS(=O)(=O)c1ccc(Cl)s1)c1ccccc1` (stereo not given) gave Abeta rescue inactive and TDP43 rescue inactive.
O=C(/C=C/c1cccs1)NC(=S)NNC(=O)c1ccccc1O was read as Rango dissoc inh inactive, Abeta rescue inactive, TDP43 rescue inactive, Rango complex inh inactive, aSyn rescue inactive and ASM inhibitor inactive.
